Measurements from ChEMBL document CHEMBL1201862, “PubChem BioAssay data set” (2004).
Out of some 57,000 […] screened, about 5,100 (8.9%) were called active. Cut-off read from the data, not from the text of the source: active = GI50 up to about 1.1 µM and inactive = higher. These entries were drawn from the full list. Entries with a potency or affinity are not part of this list.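 Values below derive from 48-hour exposures of cells grown in 96-well plates, with endpoints linearly interpolated between the two concentrations bracketing the appropriate inhibition level. GI50 = concentration required for 50% inhibition of growth.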

The substances below were run on HCT-116 (assay: NCI tumour cell line growth inhibition, 48 h).

| Substance | GI50 |
| --- | --- |
| [Bis(aminomethyl)tetramethylenesilane]dichloropaltinum(II), CHEMBL2146205 | 11.5 µM |
| [Bis(aminomethyl)pentamethylenesilane]dichloropaltinum(II), CHEMBL2146202 | 2.48 µM |
| CISPLATIN, CHEMBL11359 | 4.12 µM |
| mu-(1,7-nanodiamine-N,N')bis-(cis-aminedichloroplatimum (II)), CHEMBL2146215 | 41.3 µM |
| [Bis(aminomethyl)pentamethylenesilane]tetrachloropaltinum(IV), CHEMBL2146204 | 1.13 µM |
| [Bis(aminomethyl)dimethylsilane]tetrachloroplatinum(IV), CHEMBL2146190 | 8.77 µM |
| [Bis(aminomethyl)diethylsilane]tetrachloroplatinum(IV), CHEMBL2146203 | 3.94 µM |
| [Bis(aminomethyl)tetramethylenesilane]tetrachloropaltinum(IV), CHEMBL2146189 | 4.18 µM |
